# The list is not random: actives were taken first. Their share in the collection is about 0.95%.
# FBPA Giardia inh = blocks Giardia fructose-bisphosphate aldolase activity; A8B2U2; purified Giardia FBPA; Potency, µM (top dose mostly 59.6 µM), for the others: at the highest dose activity, negative = inhibition, actives largely listed as inhibitors; AID 2451; 290,000 tested, 0.71% active; further: nearly all actives have a fitted effect of over 55% in size
#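 40 nM FBPA preincubated 10 min at RT with compound (up to 57.5 uM final), then substrate plus GAPDH/TPI/NAD/arsenate coupling and diaphorase/resazurin added. Fluorescence read after 20 min at RT, 525/598 nm.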
# RE007 growth inh = less growth of the S. pombe RE007 Vpr strain. AID 651644. 360,000 tested, 0.21% active. Potency, µM (highest dose often 92.2 µM), inactives show at the highest dose activity change, negative = less growth, most hits filed as inhibitors. S. pombe RE007 Vpr strain, BacTiter-Glo ATP luminescence, 24 h; active means well fitted falling curve with a large enough effect; inconclusive means small, poorly fitted or top-dose-only effect; inactive means no such curve, though single readings can be large or run the other way; further: nearly all actives have a fitted effect of over 50% in size
#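 Fission yeast strain RE007, carrying one chromosomally integrated HIV-1 vpr copy, was seeded at OD 0.01 in PMG+AL medium with 23 nL pinned compound. After 24 h at 30 °C and 99% humidity, viability was read by BacTiter-Glo luminescence.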
# Tb PYK inh = inhibitors of Trypanosoma brucei pyruvate kinase; Potency, µM (top dose mostly 76.8 µM), for the others: top-dose activity, negative = inhibition, usual class: inhibitors; TbPYK enzyme, Kinase-Glo Plus ATP luminescence, 45 min; Q57TT1; 410,000 tested, 0.12% active; AID 624173; further: nearly all actives have a fitted effect of over 50% in size
#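 T. brucei PYK with substrate was exposed to pin-transferred compounds across a concentration series, then started with 130 uM ADP (final). After 45 min at room temperature, Kinase-Glo Plus luminescence was read, normalized and curve-fitted.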
# LmPK inhibitor = blocks Leishmania mexicana pyruvate kinase activity | Potency, µM (doses to about 57.5 µM), inactives show at the highest dose activity change, negative = inhibition, most hits filed as inhibitors | Q27686 | 290,000 tested, 0.37% active | purified LmPK, Kinase-Glo ATP luminescence, 1 h
# Target sequence (Q27686 whole entry, looked up): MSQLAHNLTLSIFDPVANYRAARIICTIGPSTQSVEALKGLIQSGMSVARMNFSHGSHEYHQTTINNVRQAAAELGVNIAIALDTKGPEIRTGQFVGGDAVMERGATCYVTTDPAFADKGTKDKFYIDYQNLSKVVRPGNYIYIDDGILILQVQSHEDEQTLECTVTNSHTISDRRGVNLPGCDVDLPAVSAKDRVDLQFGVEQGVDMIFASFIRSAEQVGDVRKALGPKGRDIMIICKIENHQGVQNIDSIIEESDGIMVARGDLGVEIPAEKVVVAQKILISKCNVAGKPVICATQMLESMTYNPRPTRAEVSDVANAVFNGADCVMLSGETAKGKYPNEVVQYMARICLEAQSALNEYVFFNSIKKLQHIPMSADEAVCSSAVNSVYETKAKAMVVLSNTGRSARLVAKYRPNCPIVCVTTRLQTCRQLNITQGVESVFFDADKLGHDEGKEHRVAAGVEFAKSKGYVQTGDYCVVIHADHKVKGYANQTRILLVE
#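 Purified LmPK (0.1 nM) converted ADP (0.1 mM) to ATP with PEP (0.5 mM) in imidazole buffer pH 7.2 with KCl and MgCl2, 1 h at room temperature. ATP was read by Kinase-Glo luminescence; data normalized to uninhibited and no-enzyme controls.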
# * hit, by the source's call; ? = inconclusive; nt = no result given; [ ] = remark or other dose. Unless noted, the call rests on the fitted dose curve; in most records, active means well fitted curve in the direction sought with a large enough effect; inconclusive means small, poorly fitted or top-dose-only effect, or another doubt; inactive means no such curve, though single readings can be large; an effect the other way counts as inactive or inconclusive. On the % scale 0 is the no-effect control and ±100 the full control effect; potency means the concentration at half of the fitted maximal effect.
SMILES,FBPA Giardia inh,RE007 growth inh,Tb PYK inh,LmPK inhibitor
O=C(Nc1cc(C(F)(F)F)ccc1N1CCOCC1)c1ccncc1,nt,6%,-2%,nt
COC(=O)C(CC(=O)c1ccc(Br)cc1)n1ccnc1 (stereo unspecified),?,nt,nt,10µM*
CC(C)c1cc2c(c(O)c1O)[C@@]13CCCC(C)(C)C1CC2OC3=O (stereo partly specified),5µM*,-11%,?,16µM*
COc1ccc2nc(/N=C/c3c(C)[nH]n(-c4ccc(C)cc4)c3=O)sc2c1,12%,?,-23%,13µM*
CC(C)(C)c1ccc(C(=O)NCCC(=O)NNC(=O)COc2ccc(F)cc2)cc1,nt,5%,3%,nt
Cc1ccc(C(=O)/C=C/c2ccccc2[N+](=O)[O-])cc1,-12%,3%,2%,-3%
CC(=O)Nc1ccc(S(=O)(=O)Nc2ccc([N+](=O)[O-])cc2)cc1,28%,nt,0%,nt
O=C(O)c1ccc(N/N=C/c2ccc(-c3ccc(Br)cc3)o2)cc1,-3%,?,-5%,-3%
Cc1ccc(NC(=S)NCC23C=CC(O2)C2C(=O)N(c4ccc(C)cc4)C(=O)C23)cc1 (stereo unspecified),-4%,8.9µM*,-13%,2%
COc1ccc(-c2ccc(C(=O)NCCc3ccccc3)c3occc23)c(C)c1,nt,-10%[18.4 µM],8%,nt
CN(C)c1ccc(N/C=C/C(=O)c2ccccc2)cc1,?,-14%,?,5.6µM*
O=C1NC(=O)C2(CCCCCC2)N1,nt,10%,-2%,nt
CCCOc1ccc(OC(=O)c2cn(-c3ccc(OC)cc3)c(=O)c3ccccc23)cc1,nt,nt,-2%,nt
O=C1C(C=Nc2ccccc2)=C(O)c2ccccc21,2%,-23%,0%,3.5µM*
O=C1N=C(c2ccccc2)S/C1=C\c1cccs1,-18%,-25%,7.9µM*,0%
S=C(Nc1ccc2nccnc2c1)N1CCOCC1,14µM*,14%,-3%,1%
Cc1cc(C)cc(N2C(=O)CC(c3ccccc3)CC2=O)c1,nt,4%,-1%,nt
O=C(CSCc1ccc(Cl)cc1)N/N=C/c1ccccc1,18µM*,47%,-1%,-1%
O=C1[C@@H]2C(c3cccnc3)=NO[C@@H]2C(=O)N1c1ccc(Br)cc1,5%,22µM*,-17%,-6%
C=C(C)C1CC=C(C)/C(=N\NC(=O)CNc2cccc3ccccc23)C1 (stereo unspecified),-20%,-2%,3%,-3%
CC(=O)c1cc(-c2ccc(F)cc2)n(CC(=O)NC2CCC(C)CC2)c1C (stereo unspecified),nt,nt,5%[15.4 µM],nt
COc1ccc2nc(/N=C\N(C)C)sc2c1,?,-8%,-11%,-12%
Cc1[nH]n(-c2ccccc2)c(=O)c1N=Nc1ccc(C(=O)O)cc1,-25%,5%,0%,2%
COc1ccc(N=Cc2[nH]c3ccccc3c2O)cc1,14µM*,-8%,-26%,3%
Cc1ccc(-n2[nH]c(C)c(C=Nc3ccc(Br)cn3)c2=O)cc1,-2%,-20%,-1%,-19%
SMILES,FBPA Giardia inh,RE007 growth inh,Tb PYK inh,LmPK inhibitor
Cc1ccc(C(=O)Nc2nc3ccc(S(C)(=O)=O)cc3s2)o1,2%,?,-17%,14µM*
C=CCn1c(NS(=O)(=O)c2ccccc2)c(S(=O)(=O)c2ccc(C)cc2)c2nc3ccccc3nc21,0.14µM*,-15%,-4%,1%
COc1ccc(/C=C2/CCC(CN3CCOCC3)C2=O)cc1 (stereo unspecified),nt,7.9µM*,?,nt
Cc1cccc(-c2c3c(=O)n(C)c(=O)n(C)c3cn2-c2ccccc2O)c1,13µM*,-6%,4%,0%
CC(Oc1ccccc1)C(=O)Nc1nc(-c2ccccn2)cs1 (stereo unspecified),nt,?,-12%,nt
Cc1cc(N)n2nc(-c3ccccc3)cc2n1,4%,?,-22%,16µM*
Cc1ccc(C)c(CN2C(=O)c3ccccc3Sc3ccc(C(=O)NC4CCCC4)cc32)c1,nt,nt,-4%,nt
O=C(NCc1ccccc1)C(c1ccc(-c2ccccc2)cc1)N1CCN(CCN2CCOCC2)CC1 (stereo unspecified),nt,-8%,nt,nt
CC(=O)O[C@H]1C[C@@H]2OC3C=C(C)CCC3(C)[C@@]1(C)[C@@]21CO1 (stereo partly specified),nt,3.2µM*,-6%,nt
COc1ccc(CC(=O)Nc2ccc(-c3cn4ccccc4n3)cc2)cc1OC,2%,-16%,-3%,4%
Cc1ccc(/C(N)=N/OC(=O)c2ccc(F)cc2)cc1,2%,-28%,6%,-2%
Cc1cc(NC(=O)COC(=O)c2ccccc2Cl)no1,nt,-1%,-1%,nt
Cc1ccccc1-n1c(-c2ccc(Br)o2)n[nH]c1=S,nt,-3%,?,nt
O=C(/C=C/Nc1ccccc1)c1ccccc1,-4%,?,-22%,7.9µM*
Cn1c(=O)n(Cc2ccccc2Cl)c(=O)c2c1[nH]c(=S)n2C,-28%,6%,7.9µM*,-1%
O=C(CCl)c1ccc2c(c1)CCN2C(=O)C1CCCCC1,-9%,11µM*,-3%,1%
O=C(O)c1ccc(/C=N/N2CCN(C3c4ccccc4-c4ccccc43)CC2)cc1,-1%,17%,-15%,22µM*
c1nc(SSc2ncnc3nc[nH]c23)c2[nH]cnc2n1,nt,-1%,3.5µM*,nt
O=C1CC(N2CCN(c3ccccc3Cl)CC2)C(=O)N1c1ccc(F)cc1 (stereo unspecified),-6%,?,-2%,7%
O=C(Nc1nc2ccccc2[nH]1)c1ccccc1,-11%,?,-22%,16µM*
CC1=CC(=O)C(Sc2ccc(C)cc2)=CC1=O,nt,22µM*,7.1µM*,nt
C#C[C@@]1(OC(C)=O)CC[C@H]2[C@@H]3CCC4=CC(=O)CC[C@@H]4[C@H]3CC[C@@]21C,nt,nt,7%,nt
Cc1ccc(C2CC(=O)Oc3cc4c(cc32)OCO4)cc1 (stereo unspecified),50µM*,nt,nt,nt
CCOC(=O)/C=C(\C)Sc1cc(O)c2ccccc2c1O,7.1µM*,63µM*,7.1µM*,10µM*
O=C(COC(=O)c1ccc([N+](=O)[O-])s1)NCc1ccccc1,-2%,6%,3%,2%
CC1(C)CC(=O)C(C=Nc2ccccc2)=C(O)C1,9%,20µM*,-10%,-4%
Cc1cc([N+](=O)[O-])c2ccccc2[n+]1[O-],?,14µM*,-1%,-4%
Cc1cccc(NC(=S)NCC23C=CC(O2)C2C(=O)N(c4ccc(Cl)cc4)C(=O)C23)c1 (stereo unspecified),-3%,3.5µM*,-23%,-6%
Cc1ccc(N2C(=O)C3C4C=CC(CNC(=S)N5CCN(c6ccccc6)CC5)(O4)C3C2=O)cc1 (stereo unspecified),-4%,5.6µM*,-16%,9%[11.5 µM]

# Assay outcomes deposited in PubChem by National Center for Advancing Translational Sciences (NCATS).
